Reference: PubChem BioAssay
Calls of active or inactive are those of the source.

Columns and labels:
[1] = binders of probe aFSTL3 on microarray, primary screen, stem cell growth factor project, biochemical, small-molecule microarray, fluorescence 635/667 (AID 1064); conditions: higher = more signal;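 note: measures binding of the biotinylated anti-FSTL3 antibody to printed compounds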
[2] = binders from COS7 lysate, DM2A8 probe, primary screen, torsin A project, cell lysate, small-molecule microarray, fluorescence 635/667 (AID 1065); conditions: higher = more signal, COS7 lysate expressing mutant human TOR1A
[3] = binders of probe aFGF2 on microarray, primary screen, stem cell growth factor project, biochemical, small-molecule microarray, fluorescence 635/667 (AID 1067); conditions: higher = more signal;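 note: measures binding of biotinylated aFGF2 protein to printed compounds on slides; z-score merges feature fluorescence and signal-to-noise across triplicate slides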
[4] = binders of probe aFGF10 on microarray, primary screen, stem cell growth factor project, biochemical, small-molecule microarray, fluorescence 635/667 (AID 1071); conditions: higher = more signal;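 note: score merges 667 nm spot intensity and signal to noise from triplicate slides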
[5] = target: Neurogenic locus notch homolog protein 2 (Homo sapiens) (UniProt Q04721); assay: Notch2 binders on small-molecule microarrays, primary screen, biochemical, small-molecule microarray, 635 nm fluorescence, stem cell growth factors (AID 1073); conditions: Notch2 binding, higher = more signal
Chain of Neurogenic locus notch homolog protein 2 (Homo sapiens) (Q04721 whole entry, looked up, canonical isoform): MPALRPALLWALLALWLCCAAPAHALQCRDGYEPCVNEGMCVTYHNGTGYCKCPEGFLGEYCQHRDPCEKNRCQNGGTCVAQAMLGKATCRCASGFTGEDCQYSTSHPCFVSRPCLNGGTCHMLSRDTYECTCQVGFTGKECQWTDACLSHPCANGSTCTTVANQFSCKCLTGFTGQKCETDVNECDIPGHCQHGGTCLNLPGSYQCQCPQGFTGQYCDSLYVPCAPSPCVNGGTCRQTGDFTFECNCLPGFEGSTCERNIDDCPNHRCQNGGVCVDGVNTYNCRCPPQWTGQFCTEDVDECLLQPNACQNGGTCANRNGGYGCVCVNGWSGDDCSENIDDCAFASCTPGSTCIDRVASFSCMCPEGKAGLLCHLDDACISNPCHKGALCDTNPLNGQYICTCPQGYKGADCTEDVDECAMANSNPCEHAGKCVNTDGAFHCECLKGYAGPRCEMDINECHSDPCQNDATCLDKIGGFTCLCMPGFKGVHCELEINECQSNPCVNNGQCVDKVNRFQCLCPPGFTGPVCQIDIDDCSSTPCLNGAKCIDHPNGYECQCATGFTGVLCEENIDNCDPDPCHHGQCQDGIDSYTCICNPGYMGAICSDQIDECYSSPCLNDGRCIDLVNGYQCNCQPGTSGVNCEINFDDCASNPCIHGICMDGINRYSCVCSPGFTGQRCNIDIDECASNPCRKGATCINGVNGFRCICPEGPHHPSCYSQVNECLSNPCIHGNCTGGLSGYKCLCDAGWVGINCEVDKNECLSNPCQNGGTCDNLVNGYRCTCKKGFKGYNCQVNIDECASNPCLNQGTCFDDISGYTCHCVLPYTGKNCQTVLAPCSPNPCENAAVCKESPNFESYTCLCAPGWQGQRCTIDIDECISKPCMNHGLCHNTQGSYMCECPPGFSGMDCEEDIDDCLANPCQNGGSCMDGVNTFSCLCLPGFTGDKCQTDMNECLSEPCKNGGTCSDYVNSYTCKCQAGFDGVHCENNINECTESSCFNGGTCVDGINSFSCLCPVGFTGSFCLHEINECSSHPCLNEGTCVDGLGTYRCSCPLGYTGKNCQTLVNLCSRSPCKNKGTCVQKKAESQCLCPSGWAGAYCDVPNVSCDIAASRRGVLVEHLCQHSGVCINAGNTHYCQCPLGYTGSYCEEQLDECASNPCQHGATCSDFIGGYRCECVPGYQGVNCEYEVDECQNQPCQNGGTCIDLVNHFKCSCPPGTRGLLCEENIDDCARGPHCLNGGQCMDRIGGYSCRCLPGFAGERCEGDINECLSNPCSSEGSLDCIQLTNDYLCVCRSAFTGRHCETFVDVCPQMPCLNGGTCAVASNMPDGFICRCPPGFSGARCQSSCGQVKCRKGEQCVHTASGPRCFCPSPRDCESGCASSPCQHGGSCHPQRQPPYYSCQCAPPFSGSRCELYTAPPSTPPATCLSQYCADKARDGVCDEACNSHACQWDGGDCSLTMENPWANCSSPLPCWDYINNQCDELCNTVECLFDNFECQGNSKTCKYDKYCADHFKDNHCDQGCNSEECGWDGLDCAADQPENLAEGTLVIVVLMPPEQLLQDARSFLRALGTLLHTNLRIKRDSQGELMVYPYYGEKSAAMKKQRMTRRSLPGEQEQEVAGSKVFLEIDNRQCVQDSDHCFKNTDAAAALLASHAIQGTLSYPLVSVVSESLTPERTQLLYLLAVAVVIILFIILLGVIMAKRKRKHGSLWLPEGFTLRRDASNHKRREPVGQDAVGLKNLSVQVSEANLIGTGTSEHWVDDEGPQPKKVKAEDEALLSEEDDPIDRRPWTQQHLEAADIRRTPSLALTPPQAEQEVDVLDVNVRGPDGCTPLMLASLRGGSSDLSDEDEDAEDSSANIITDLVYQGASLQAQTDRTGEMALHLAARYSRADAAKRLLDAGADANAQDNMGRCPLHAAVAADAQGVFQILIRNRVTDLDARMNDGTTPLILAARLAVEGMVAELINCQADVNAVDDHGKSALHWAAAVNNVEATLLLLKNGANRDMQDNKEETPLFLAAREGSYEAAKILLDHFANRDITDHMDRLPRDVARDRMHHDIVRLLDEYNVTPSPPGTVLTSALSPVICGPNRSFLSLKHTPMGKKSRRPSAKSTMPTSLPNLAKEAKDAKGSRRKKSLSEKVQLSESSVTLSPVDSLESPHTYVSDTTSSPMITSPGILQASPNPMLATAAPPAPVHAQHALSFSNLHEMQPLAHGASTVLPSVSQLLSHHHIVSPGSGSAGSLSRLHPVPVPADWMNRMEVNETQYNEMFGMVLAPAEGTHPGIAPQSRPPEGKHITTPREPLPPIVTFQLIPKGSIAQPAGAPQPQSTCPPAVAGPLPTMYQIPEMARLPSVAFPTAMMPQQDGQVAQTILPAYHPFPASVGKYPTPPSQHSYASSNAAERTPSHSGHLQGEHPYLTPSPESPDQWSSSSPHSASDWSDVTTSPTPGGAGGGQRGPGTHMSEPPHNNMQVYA

[6] = target: Pro-neuregulin-1, membrane-bound isoform (Homo sapiens) (UniProt Q02297); assay: NRG1 binders on small-molecule microarrays, primary screen, psychiatric disease protein project, biochemical, small-molecule microarray, fluorescence 635/667 (AID 1075); conditions: NRG1 binding, 635 nm fluorescence, higher = more signal;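 note: score combines 667 nm spot fluorescence with signal to noise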
Chain of Pro-neuregulin-1, membrane-bound isoform (Homo sapiens) (Q02297 whole entry, looked up, the tested form may be a part, canonical isoform): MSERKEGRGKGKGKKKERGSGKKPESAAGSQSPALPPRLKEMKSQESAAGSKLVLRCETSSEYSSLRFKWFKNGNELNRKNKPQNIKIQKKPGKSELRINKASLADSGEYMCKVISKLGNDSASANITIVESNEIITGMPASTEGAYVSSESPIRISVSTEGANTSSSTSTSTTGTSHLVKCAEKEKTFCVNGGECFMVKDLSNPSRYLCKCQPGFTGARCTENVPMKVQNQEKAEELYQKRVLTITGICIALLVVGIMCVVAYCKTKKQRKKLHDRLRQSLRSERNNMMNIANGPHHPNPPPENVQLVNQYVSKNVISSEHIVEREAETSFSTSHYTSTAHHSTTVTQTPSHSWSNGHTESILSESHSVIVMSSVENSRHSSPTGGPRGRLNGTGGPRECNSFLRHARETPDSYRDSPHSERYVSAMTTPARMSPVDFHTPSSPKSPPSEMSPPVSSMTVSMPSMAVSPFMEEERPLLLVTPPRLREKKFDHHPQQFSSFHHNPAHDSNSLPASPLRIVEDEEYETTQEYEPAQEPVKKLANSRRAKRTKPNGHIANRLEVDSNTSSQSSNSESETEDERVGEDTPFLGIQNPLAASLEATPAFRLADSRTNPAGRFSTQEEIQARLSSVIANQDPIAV

[7] = tested on: Neuregulin-1 EGF-like domain; assay: binders of neuregulin-1 EGF-like domain, primary screen, biochemical, small-molecule microarray, 635 nm fluorescence (AID 1081); conditions: small-molecule microarray binding, higher = more signal;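 note: binding of the protein to compounds printed on small-molecule microarray slides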
[8] = FRG1 promoter luciferase signal modulators, primary screen, FRG1 inhibition for FSHD, cell-based, C2C12 myotubes, firefly/Renilla luciferase, luminescence (AID 1084); conditions: higher = more signal, called active from +8 up or from −8 down
[9] = binders of probe aFST on microarray, primary screen, stem cell growth factor project, biochemical, small-molecule microarray, fluorescence 635/667 (AID 1086); conditions: higher = more signal;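 note: score merges 667 nm fluorescence with signal-to-noise of each printed compound spot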
[10] = binders of probe aHhip on microarray, primary screen, stem cell growth factor project, biochemical, small-molecule microarray, fluorescence 635/667 (AID 1087); conditions: higher = more signal;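 note: score merges spot fluorescence at 667nm with spot signal to noise ratio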
[11] = tested on: PRMT1 (protein arginine N-methyltransferase 1); assay: PRMT1 binders on small-molecule microarrays, primary screen, biochemical, small-molecule microarray, 635 nm fluorescence (AID 1088); conditions: small-molecule microarray binding, higher = more signal;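 note: binding of Prmt1 protein to compounds spotted on small-molecule microarray slides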
[12] = yeast growth modulation, basal conditions, primary screen, YJM789 clinical isolate, OD600, 24 h (AID 1089);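 note: growth of clinical yeast isolate S. cerevisiae YJM 789 seeded 1000 cells per well; test concentration not given here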; conditions: S. cerevisiae YJM789 growth, higher = more signal, called active from +8 up or from −8 down
[13] = fission yeast growth modulation, primary screen, strain 972, OD600, 24 h, no modulator (AID 1090);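 note: basal condition with compound alone and no growth modifier present; test concentration not given here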; conditions: S. pombe 972 growth, higher = more signal, called active from +8 up or from −8 down
[14] = S. cerevisiae growth modulation with rapamycin, primary screen, strain BY4716, OD600, 96 h (AID 1091); conditions: higher = more signal, called active from +8 up or from −8 down; note: test concentration not given here
[15] = target: Torsin-1A-interacting protein 2 (Homo sapiens) (UniProt Q8NFQ8); assay: LULL1 binders on small-molecule microarray, primary screen, cell lysate, human LULL1 lysate, 635/667 nm fluorescence (AID 1092); conditions: hLULL1 lysate binding, 635 nm fluorescence, higher = more signal;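 note: probe is lysate of COS7 cells overexpressing human LULL1; score merges per-feature 667 nm fluorescence with signal-to-noise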
Chain of Torsin-1A-interacting protein 2 (Homo sapiens) (Q8NFQ8 whole entry, looked up): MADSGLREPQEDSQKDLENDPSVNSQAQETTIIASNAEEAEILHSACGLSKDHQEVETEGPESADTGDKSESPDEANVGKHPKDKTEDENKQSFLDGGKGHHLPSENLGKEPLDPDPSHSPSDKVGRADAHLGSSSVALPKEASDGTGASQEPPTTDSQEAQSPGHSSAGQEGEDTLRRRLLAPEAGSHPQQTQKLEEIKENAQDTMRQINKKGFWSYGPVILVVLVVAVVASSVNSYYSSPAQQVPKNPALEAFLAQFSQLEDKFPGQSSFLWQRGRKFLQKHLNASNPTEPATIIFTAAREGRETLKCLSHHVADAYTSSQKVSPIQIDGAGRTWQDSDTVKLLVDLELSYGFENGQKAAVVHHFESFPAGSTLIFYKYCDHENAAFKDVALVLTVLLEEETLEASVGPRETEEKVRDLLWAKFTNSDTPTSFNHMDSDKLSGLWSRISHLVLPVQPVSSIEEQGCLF

[16] = E. coli growth modulation, two-sided OD650, primary screen, E. coli filamentation project, strain DRC41, 24 h (AID 1093); conditions: OD650, 24 h, higher = more signal, called active from +8 up or from −8 down;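 note: MC1000 strain lacking acrAB efflux and sulA so SOS filamentation is blocked; test concentration not given here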
[17] = small-molecule microarray binders of probe aLefty2, primary screen, biochemical, biotinylated probe, 635/667 nm fluorescence (AID 1094); conditions: higher = more signal;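 note: score merges spot fluorescence near 667 nm with spot signal-to-noise ratio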
[18] = tested on: Noggin (protein binding on small-molecule microarray); assay: Noggin binders on small-molecule microarray, primary screen, biochemical, 635/667 nm fluorescence (AID 1095); conditions: 635 nm fluorescence, higher = more signal;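 note: score merges 667 nm feature fluorescence with signal to noise over triplicate slides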
[19] = target: Neurogenic locus notch homolog protein 3 (Homo sapiens) (UniProt Q9UM47); assay: NOTCH3 binders on small-molecule microarray, primary screen, biochemical, 635/667 nm fluorescence (AID 1096); conditions: NOTCH3 binding, 635 nm fluorescence, higher = more signal
[20] = small-molecule microarray binders of probe aEGFR, primary screen, biochemical, biotinylated probe, 635/667 nm fluorescence (AID 1097); conditions: higher = more signal;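 note: probe is a biotinylated anti-EGFR antibody binding compounds printed on slides; score combines fluorescence near 667 nm and signal to noise of each spot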

SMILES | composite z-score [1] | composite z-score [2] | composite z-score [3] | composite z-score [4] | composite z-score [5] | composite z-score [6] | composite z-score [7] | z-score [8] | composite z-score [9] | composite z-score [10] | composite z-score [11] | z-score [12] | z-score [13] | z-score [14] | composite z-score [15] | z-score [16] | composite z-score [17] | composite z-score [18] | composite z-score [19] | composite z-score [20]
CC(C)(C)N1CC=CC23O[C@@H]4C=CCCOC(=O)C4[C@H]2C(=O)N(CCCO)[C@@H]3C1=O (stereo not given in full) | 0.248 | -0.527 | -0.181 | -0.642 | -1.5 | -0.509 | -0.174 | 0.489 (inactive) | -0.383 | -0.0994 | -1.49 | 0.0588 (inactive) | -0.37 (inactive) | -0.199 (inactive) | -1.09 | 1.04 (inactive) | -0.195 | -0.399 | -1.7 | -0.268
CC1CC/C=C\[C@H]2OC34C=CCN(Cc5ccccc5)C(=O)[C@H]3N(CCO)C(=O)[C@@H]4C2C(=O)O1 (stereo not given in full) | 0.767 | 2.2 | -0.0662 | 1.1 | -0.821 | 1.86 | 1.51 | 0.781 (inactive) | -0.253 | -0.0994 | 0.205 | -0.404 (inactive) | -0.791 (inactive) | 0.285 (inactive) | 1.27 | 1.36 (inactive) | -0.0042 | -0.585 | -0.127 | -0.113
C=CCOC(=O)[C@@H]1[C@H]2C(=O)O[C@H](c3ccccc3)[C@H](c3ccccc3)N2[C@H](c2ccc(OCCOC(=O)[C@@H]3C[C@@H]4C(=O)N[C@@H](CCCCNC(C)=O)C(=O)N4[C@@H]3c3ccc(O)cc3)cc2)[C@@]12C(=O)Nc1ccc(I)cc12 | -0.101 | 0.0133 | -0.0502 | 0.722 | 0.971 | 0.767 | 1.16 | 0.0976 (inactive) | 0.4 | -0.0346 | 1.54 | 0.0797 (inactive) | 0.994 (inactive) | 2.96 (inactive) | 2.15 | -0.101 (inactive) | -0.0248 | 1.42 | 1.13 | 0.15
CC(C)c1ccc(NN2C(C(O)c3ccccn3)C=CC3C(=O)N(c4ccccc4)C(=O)C32)cc1 (stereo not given) | -0.311 | 0.205 | 0.235 | 1.17 | 1.64 | 1.64 | 1.42 | 3.43 (inactive) | 1.49 | 0.347 | 1.5 | 0.485 (inactive) | -0.951 (inactive) | -0.252 (inactive) | 3.7 | -0.405 (inactive) | 0.0038 | 1.7 | 1.05 | 0.154
CC1=C2[C@@H](CCc3ccccc3)OB(O)C[C@@H]2[C@@H]2C(=O)C=CC(=O)[C@@H]2C1 | -0.741 | 0.654 | -0.0887 | 1.13 | 1.38 | 0.51 | 0.976 | -1.57 (inactive) | 0.32 | -0.16 | 1.31 | -0.689 (inactive) | -15.6 (active) | -0.679 (inactive) | 0.775 | -0.315 (inactive) | 0.0037 | 0.642 | 1.1 | 0.0484
COc1ccc([Si](C)(C)[C@@H]2[C@@H](CC(=O)N3Cc4ccccc4C[C@H]3CO)O[C@]3(C(=O)N(Cc4cccc(N5CCCCC5=O)c4)c4ccccc43)[C@H]2C)cc1 | -0.429 | 0.569 | 0.0207 | 0.494 | 0.523 | 0.69 | 0.899 | -2.18 (inactive) | 0.272 | -0.0994 | 1.55 | 0.318 (inactive) | 1.41 (inactive) | 2.4 (inactive) | 1.79 | 0.73 (inactive) | -0.0878 | 1.41 | 1.07 | -0.0356
CCN(CC)c1ccc(N2CC=CC34O[C@@H]5/C=C\CCCOC(=O)C5[C@H]3C(=O)N(CCCCCCO)[C@@H]4C2=O)cc1 (stereo not given in full) | 0.272 | -0.305 | -0.119 | -0.964 | -0.946 | 1.63 | 0.709 | -0.489 (inactive) | -0.958 | -0.271 | 0.529 | -2.29 (inactive) | -0.737 (inactive) | -0.64 (inactive) | 3.35 | 1.27 (inactive) | -0.162 | -0.885 | -0.122 | -0.197
Cc1ccc(S[C@]2(C(=O)NCC(C)C)CC(=O)N(C3CCCCC3)[C@@H]2c2ccc(CO)cc2I)cc1 | -0.25 | 0.0044 | 0.062 | 0.384 | 0.939 | 1.42 | 1.03 | -2.29 (inactive) | 0.0997 | -0.166 | 1.56 | -0.525 (inactive) | 0.293 (inactive) | -0.0866 (inactive) | 2.59 | 0.12 (inactive) | 0.11 | 0.165 | 1 | -0.276
C=C(CCCC)/C(=C/C[C@H](OC(=O)c1ccncc1)c1ccc(CO)o1)c1cc(C(=O)OC)ccc1OC | -0.293 | 1.83 | -0.116 | 0.418 | 0.822 | 1.01 | 1.26 | -0.906 (inactive) | 0.381 | 0.0722 | 1.56 | -0.0643 (inactive) | -1.65 (inactive) | -0.57 (inactive) | 2.12 | 0.171 (inactive) | 0.0123 | 1 | 1.13 | -0.0056
CCCNC(=O)[C@@H]1c2ccccc2C(=O)N(CC23CC4CC(CC(C4)C2)C3)[C@H]1c1ccc(CO)cc1 | -0.371 | -0.101 | -0.0588 | 0.618 | 1.56 | 1.3 | 1.26 | -2.41 (inactive) | 1.3 | 0.0373 | 1.44 | -0.449 (inactive) | -1.63 (inactive) | 0.835 (inactive) | 2.79 | -0.693 (inactive) | 0.267 | 0.406 | 1.1 | 0.167
